Shown is part of a subset that was picked to be rich in hits.
Pf Dd2 growth: Plasmodium falciparum Dd2 growth inhibition | AID 1347417 | Potency, µM (series often up to 28.9 µM), for inactives: at the top dose activity, negative = inhibition, most hits filed as inhibitors | P. falciparum Dd2 growth, SYBR Green, 72 h | hit rate 4.3% among 120,000; active = well fitted inhibition curve with a large enough effect;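 also: plate controls were DMSO vehicle for no effect and reference drug for full effect; nearly all actives have a fitted effect of over 65% in size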
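Infected erythrocytes (Dd2, 0.3% parasitemia, 2.5% hematocrit final) are added to compound in RPMI-1640/Albumax II medium, grown 72 h at 37C in low oxygen, then lysed with saponin/Triton-X containing SYBR Green and read by fluorescence.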
* hit, by the source's call; i = inactive; ! = not confirmed by another sample; [ ] = dose if it differs, or a comment. Potency is read from the fitted curve at half-maximal effect.

SMILES	Pf Dd2 growth
CN(C)C[C@@H]1CN(c2ncccn2)C[C@H]1NC(=O)c1ccccc1C(F)(F)F	11%
CC1=C(C(=O)Nc2ccccc2)C(c2cc(C)ccc2C)N2C(CC(=O)N3CCCC3)=CSC2=N1 (configuration not stated)	-1%
Cc1ccc(S(=O)(=O)c2cn(CC(=O)Nc3ccc(Cl)cc3)c3ccc(F)cc3c2=O)cc1C	i
COCCc1nncn1C1CCN(S(=O)(=O)c2ccc(F)c(C)c2)CC1	-5%
CCOc1ccc(C(=O)NC2CCN(c3cnn(CC)c(=O)c3)CC2)cc1	i
O=C(c1ccco1)N1CCC(Oc2cccc(F)c2)C1 (configuration not stated)	i
O=C(CNC(=O)c1cnccn1)NC1CCCc2c1[nH]c1ccc(Cl)cc21 (configuration not stated)	-6%
CC(C)n1ccnc1CN1CCC2(CCCO2)CCC1=O (configuration not stated)	5%
Cc1ccc(-n2ncc(C(=O)N3CCC(c4ccccc4)C3)c2C2CCN(C(=O)OC(C)(C)C)CC2)cc1 (configuration not stated)	11µM*
O=C(Cn1nc2c(cc1=O)CCCCC2)NCc1ccc(C(=O)O)cc1	-6%
COc1ccc(C)cc1Nc1nc(N)c2cc(OC)c(OC)cc2n1	2.8µM*
Cc1ccc2oc(=O)c3cnn(CC(=O)N4CCN(c5cccc(C(F)(F)F)c5)CC4)c3c2c1	73%[5.79 µM]
CCC1Oc2ccc(NC(=O)c3ccc(Cl)cc3)cc2CN(Cc2ccc3c(c2)OCO3)C1=O (configuration not stated)	i
O=C(c1nc(-c2ccc(F)cc2)c2ccccn12)N1CCOCC1	13%[44.1 µM]
Cc1ccc(CN2CCOC[C@H](Oc3ccc(C(F)(F)F)cc3)C2)cc1	i
CC(C)(C)OC(=O)N1CCC(c2c(C(=O)N3CCN(c4ncccn4)CC3)cnn2-c2cccc(F)c2)CC1	8%
N#Cc1ccc(CN2CCCC3(COc4ccccc4C(=O)N3)C2)cc1 (configuration not stated)	-24%
COCc1cc(C[C@@H]2CC[C@H](O)[C@@H](CNC(C)C)O2)no1	19%[44.1 µM]
Cc1ccc2c(c1)N1C(=O)OC[C@@H]1CCN(C1CCOCC1)C2	12%[44.1 µM]
Cc1ccc(CCNC(=O)c2cc(Nc3ccc(C)c(C)c3)nc3ccccc23)cc1	-2%
CC(=O)Nc1ccc(C(=O)NC2CCN(c3cc(-c4ccc(Cl)cc4)[nH]n3)CC2)cc1	i
O=C([C@@H]1C[C@H](F)CN1C(=O)c1ccccc1)N1CCOCC1	7%
COc1ccc(-c2cn(C)c(=O)n3cc(COc4ccccc4)nc23)c(C(F)(F)F)c1	i
COc1ccccc1Cn1cc(C(=O)c2ccccc2)c(=O)c2cc(OC)c(OC)cc21	2.5µM*
COc1ccc(Nc2ncc(-c3cccnc3)c3c2OCC3)cc1	i
SMILES	Pf Dd2 growth
COc1ccc(-n2nc(C3CCN(Cc4ccc(C#N)cc4)CC3)[nH]c2=O)cc1	i
CCn1c(COc2ccc(C)nc2)nnc1C1CC(N)C1 (configuration not stated)	-26%
Cc1cccn2c(CC(=O)N3CCC4(CC3)c3nc[nH]c3CCN4C)cnc12	-11%
c1cncc(-c2nc3c(c(NCc4ccccc4-n4ccnc4)n2)CNC3)c1	i
CN(C)C(=O)c1nc(-c2ccc(S(C)(=O)=O)cc2)c2cnccn12	-3%
Cc1ccccc1Cn1c2ccccc2c2cnn(CC(=O)NCCc3ccc(Cl)cc3)c(=O)c21	18%
Cc1ccc(CN(Cc2ccco2)C(=O)COc2ccc(C)c(C)c2)cc1	-10%
CC1CCN(S(=O)(=O)c2ccc3nc(Nc4cccc(C(F)(F)F)c4)ccc3c2)CC1	4.5µM*
COc1ccc(Nc2cc3c(cn2)CN(CCc2ccccc2)CCN3)cc1OC	10µM*
c1ccc(-c2cnc3n[nH]c(-c4ccc5c(c4)OCO5)c3n2)cc1	35%[44.1 µM]
Cc1noc(-c2cccn3c(CNC(=O)c4ccccc4)nnc23)n1	-10%
CCN1C(=O)c2ccccc2Sc2ccc(NC(=O)c3ccc(Cl)cc3)cc21	i
CN1CC(=O)N2CCN(C(=O)Cn3nnc4ccccc4c3=O)CC2C1=O (configuration not stated)	-2%
COc1ccc(-c2nc(C(C)C)nc3c2CCN(C(=O)c2cccc(Cl)c2)CC3)cc1	5.6µM*
COc1ccccc1OCCn1c(-c2ccc(Cl)cc2)nc2ccccc2c1=O	-10%
O=C(Nc1ccc2oc(-c3cccnc3)nc2c1)c1cccc(Br)c1	54%
COc1ccc(CCC(=O)N[C@@H]2CN(c3ccncn3)C[C@H]2CN(C)C)cc1	24%
COCc1ncc(C)n1C1CCCNC1 (configuration not stated)	-10%
Oc1cccc(Nc2ncnc3sc4c(c23)CCCC4)c1	-28%
Cn1cc(CN2CCCC2c2ccccn2)c(-c2ccc(Oc3ccccc3)cc2)n1 (configuration not stated)	7.1µM*
COc1ccc(Cn2c(=O)[nH]c3cc(C(=O)N4CCN(c5ccccc5)CC4)ccc3c2=O)cc1	3%
Cc1nc(-c2cn(C3CCCN(C(=O)c4cccc(N(C)C)c4)C3)nn2)no1 (configuration not stated)	i
COc1ccccc1-c1ccc(CN2CCCC(c3nc4ccc(F)cc4c(=O)[nH]3)C2)cc1 (configuration not stated)	8.9µM*!
CCN(CC)CCCNC(=O)c1ccc2c(Cl)c3c(nc2c1)CCCC3	11µM*
CN1Cc2nc(-c3ccc4c(c3)OCO4)ccc2OCC1=O	-15%[44.1 µM]
SMILES	Pf Dd2 growth
O=C(NCCc1cnc[nH]1)[C@@H]1C[C@H]2C(=O)NCCCCCCN(S(=O)(=O)c3ccccc3)[C@H]2C1	-29%
CCOc1ccccc1CN1CCNC(=O)C1CC(=O)N1CCCOCC1 (configuration not stated)	-11%
O=C(Cc1ccccc1)NC1CCN(c2cc(-c3ccccc3)[nH]n2)CC1	i
CCC(=O)Nc1ccc(C2(C(=O)NCC3CC3)CCCCC2)cc1	-14%
Cc1cc(CNC(=O)c2cc(C(C)C)n3ncnc3n2)c2[nH]c(C)c(C)c2c1	8.9µM*
CCOc1ccc(NC(=O)N(Cc2cn(CC)c3ccccc23)C2CCCCCC2)cc1	10µM*
Cc1ccc(-n2c(=O)c3cccnc3n2CC(=O)NCc2ccc(Cl)cc2)cc1	-6%
COC1CCOC2(CCN(S(=O)(=O)c3ccccc3C)CC2)C1 (configuration not stated)	-5%
CC(C)[S+](=O)([O-])N1CC2(CN(Cc3ccc(Cl)cc3)C(=O)O2)C1	3%[44.1 µM]
CC(=O)N1CCc2nn(CC(=O)Nc3cccc(F)c3)c(=O)cc2C1	46%
Cc1ccc(S(=O)(=O)NC[C@H]2OC[C@@H](NCc3ccc(S(C)(=O)=O)cc3)[C@@H]2O)cc1	4%
COc1cccc(N2C(=O)NC(=NC3CCCCC3)C23CCN(CC2CCCCC2)C3)c1 (configuration not stated)	-1%
OC[C@@H]1O[C@H](CNCc2cccc(Cl)c2)[C@H](N2CCCC2)[C@@H]1O	i
CCCNC(=O)Cc1ccc(N(Cc2ccc(OC)cc2)C(=O)c2ccco2)cc1	i
COc1cccc(-c2nc(-c3nnn4c3COC(c3ccc(C)cc3)C4)no2)c1OC (configuration not stated)	-4%
COc1ccc(-c2noc(COC(=O)C3=CN(C)S(=O)(=O)N=C3C)n2)cc1	24%
CC1CN(C(=O)N2CCC(C(=O)NCCC3=CCCCC3)CC2)c2cc(Cl)ccc2O1 (configuration not stated)	212%[5.79 µM]
CC(C)Cc1cn(CC2CCCN(C(=O)c3ccc4c(c3)CCO4)C2)nn1 (configuration not stated)	-21%
COc1cccc(CN2CCCC3(CCN(S(=O)(=O)N(C)C)C3)C2=O)c1 (configuration not stated)	-2%

Source: PubChem
